40 compounds from ChEMBL document CHEMBL3433997, “St. Jude Leishmania screening dataset” (2016) can be followed below.

For the assay, the target named is Glucose transporter (Leishmania mexicana) (UniProt O61059). The assay can be described thus: ST_JUDE_LEISH: Cytotoxicity at 2uM final concentration against transgenic Leishmania Mexicana promastigotes LmGT2 that are glucose transport deficient and complemented with the L. Mexicana glucose transporter 2. Activity is measured by DNA content using SYBR green in vitro. Type of assay: functional.
For the compound `N=c1n(Cc2ccccc2)c2ccccc2n1CC(O)c1ccc(Cl)c(Cl)c1` (stereo not given), the inhibition was 1.3%.
On to `Brc1ccc(Nc2ccnc3cc(-c4nccs4)ccc23)cc1Oc1ccnc2cc(-c3nccs3)ccc12`, for which the inhibition is -0.86%.
On to `c1cc(CN2CCN(c3ccncc3)CC2)cc(-c2ccc(-c3nc4ccccc4[nH]3)cc2)c1`, for which the inhibition came out at 2.65%.
For the compound `COc1cc(NC(=O)N2CCOC(CCN3CCC(c4ccccc4)CC3)(c3ccc(Cl)c(Cl)c3)C2)cc(OC)c1OC` (stereo not given), the inhibition came out at 1.05%.
For `Cc1cc(NC(=O)c2coc3cc(F)c(N4CC(C)N(C)C(C)C4)cc23)ccc1-n1ccnc1` (stereo not given) the value was -1.58%; for `O=C(/C=C/c1ccc(F)cc1)NC1CCC(CCN2CCc3ccc(-n4cccn4)cc3CC2)CC1` (stereo not given), 7.81%.
With `CCn1c(Sc2ccc(C#N)c([N+](=O)[O-])c2)nnc1-c1ccc(Cl)cc1`, the inhibition is 1.39%.
On to `CNC(=O)c1ccccc1Nc1nc(Nc2cccc(CS(C)(=O)=O)c2)ncc1C`, for which the inhibition was 8.04%.
With `Cc1cccc2nc(-c3ccc(-c4ccc(CN5CCOCC5)cc4)cc3)[nH]c12`, the inhibition stood at 2.61%.
As for `O=C(NC1CC1)c1ccc(N2CCC(Cc3ccccc3)CC2)nc1`, the inhibition was -1.16%.
For the compound `NC1=Nc2ccc(Cl)cc2C1(O)c1ccccc1` (stereo not given), the inhibition amounted to 0.97%.
Take `Cc1[nH]c(C)c(-c2ccc(-c3ccccc3C(F)(F)F)nc2)c(=O)c1Br`: the inhibition came out at 0.55%.
With `Cc1ccc(F)c(OCC2CCN(c3ccc(C(=O)NC4CC4)cn3)CC2)c1`, the inhibition is -1.65%.
Turning to `O=C(/C=C/c1ccc(Cl)c(Cl)c1)NCCCCCN1CCC(NC(=O)Nc2ccc(F)c(Cl)c2)CC1`, the inhibition is 6.8%.
As for `CN1CCN(c2ccnc3cc4c(cc23)N(C(=O)Nc2ccc3c(c2)CCCC3=O)CC4)CC1`, the inhibition turned out to be 0.75%.
`Cc1ccc(C)c2sc(N(CCCn3ccnc3)C(=O)c3ccco3)nc12`: the inhibition is 5.23%.
On to `Cn1nc(-c2ccc(NC(=O)Nc3cc(C(F)(F)F)cc(C(F)(F)F)c3)c(F)c2)c2cnc(NCCN3CCOCC3)nc21`, for which the inhibition stood at 3.49%.
In the case of `Cc1cccc(OCC2CCN(c3ncc(C(=O)NC4CC4)cc3Cl)CC2)c1`, the inhibition turned out to be 2.26%.
For `CN(C)Cc1cccc(-c2cnc(N)c(-c3nc4cc(S(C)(=O)=O)ccc4[nH]3)c2)c1`, the inhibition was 3.97%.
With `Cc1ccc(C(C(=O)Nc2ccc(N3CCNCC3)c(Cl)c2)c2ccccc2)cc1` (stereo not given), the inhibition was determined as 1.72%.
Consider `Cc1[nH]c(C)c(-c2ccc(-c3ccc(OC(F)(F)F)cc3)nc2)c(=O)c1Cl`, for which the inhibition came out at 0.22%.
Take `Cc1cc(N[C@@H](Cc2ccccc2)C(=O)NCc2cccc(F)c2)nc(NCCc2ccc(F)cc2)n1`: the inhibition was found to be 1.36%.
Turning to `CC(=O)Nc1cccc(CNc2cc(C)nc(Nc3ccc(C)cc3)n2)c1`, the inhibition was found to be 0.76%.
As for `CCCCNC(=O)[C@H](CC1CCCCC1)NC(=O)c1ccc(O)c(-c2cccc(C(F)(F)F)c2)c1`, the inhibition stood at 3.61%.
On to `NCCCNc1ccnc2cc(Cl)ccc12`, for which the inhibition was found to be 10.7%.
In the case of `O=C(/C=C/c1ccc(Cl)c(Cl)c1)NCCCCCN1CCC(NC(=O)c2cc(Cl)ccc2F)CC1`, the inhibition was -0.02%.
As for `Cc1[nH]c2ccc(NS(C)(=O)=O)cc2c1C1CCN(CCC2CCN(C(=O)/C=C/c3ccc(Cl)c(Cl)c3)CC2)CC1`, the inhibition was -1.24%.
For `COc1ccc(CNc2nc(NCc3ccccc3)c3cc(OC)c(OC)cc3n2)cc1OC` the value was 0.89%; for `O=C(NCc1ccc(F)cc1)Nc1ccc(-c2cccc(-c3nc4cc(F)ccc4[nH]3)c2)cc1`, -1%; for `Cc1nc2ccc(F)cc2n1C1CCN(C(=O)Cc2ccc(F)c(F)c2)CC1`, 1.89%.
Take `CS(=O)(=O)c1ccc(CNCc2ccc(-c3ccc(-c4nc5cc(C(F)(F)F)ccc5[nH]4)s3)cc2)cc1`: the inhibition was 9.87%.
On to `CC[C@H](C)CNC(=O)c1cncc(-c2cccc(CNCCCc3ccccc3)c2)c1`, for which the inhibition is 4.25%.
With `O=C(NCCCc1ccccc1)c1csc(C2CCCN(C(=O)c3ccc(O)c(-c4cccc5ccccc45)c3)C2)n1` (stereo not given), the inhibition is -0.59%.
Under `Cn1cncc1-c1ccc2ncnc(Nc3ccc(OCc4ccccc4)cc3)c2c1` stands 0.29%; under `CCNC(=O)N1CCN(c2nc(-c3ccccc3)nc(COC)c2Cc2ccc(C)cc2)CC1`, 3.78%.
Turning to `Cc1cc(NCC2CCN(CC3CCCCC3)C2)nc(Nc2ccc(Br)cc2)n1` (stereo not given), the inhibition is 3.47%.
For the compound `c1cc(CNCc2ccc3c(c2)OCO3)cc(-c2cccc(CNc3ccc4ncccc4c3)c2)c1`, the inhibition is -0.38%.
On to `COc1ccc(CCNc2nc(SCc3ccccc3Cl)nc3ccccc23)cc1OC`, for which the inhibition came to 1.42%.
On to `CCc1nc(N)nc(N)c1-c1ccc(C(C)(C)C)cc1`, for which the inhibition turned out to be 0.88%.
As for `Cc1ccc(-n2ncc(C(=O)Nc3cc(Cl)cc(Cl)c3)c2C2CCNCC2)cc1C`, the inhibition was -0.12%.
